Only some compounds are listed: those with a hit (about 1.8% of all), similar ones and a draw of the others.
GLP1R cytotox: qHTS of GLP-1 Receptor Inverse Agonists: Cytotox Screen. Potency, µM (titrated, usually from 38.3 µM), inactives show at the top dose activity change, negative = inhibition, actives largely listed as inhibitors. actives 0.13% (n = 410,000). HEK293 cAMP-luciferase reporter cells, luminescence, 24 h;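 also: loss of luciferase light is scored as toxicity; potency is read from the fitted curve at half-maximal effect; % is scaled to controls: 0 for no effect and ±100 for the full control effect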
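MLSMR compounds, 24 hr on cells at 37 deg C/5% CO2; luminescence after luciferase reagent (12 min RT). Inhibition counted as the undesired cytotoxic outcome.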
TSHR antag: Antagonists of the Thyroid Stimulating Hormone Receptor: HTS campaign. Thyrotropin receptor (Homo sapiens), P16473. activity change, negative = inhibition, % at 11.5 µM. TSHR-expressing cells, TSH-stimulated cAMP HTRF, 2 h; stronger effect = lower value. actives 0.2% (n = 330,000);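 active = activity change below a set negative limit, meaning inhibition stronger than a set level, cut at about -70% in these data; inconclusive = activity change between two set negative limits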; also: % is scaled to controls: 0 for no effect and ±100 for the full control effect
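TSHR-expressing cells, 200/well, pre-treated with compound, then stimulated with EC80 TSH (4nM final) for 2 hours at 37 deg C. cAMP measured by competitive HTRF: anti-cAMP cryptate antibody in lysis buffer plus cAMP-d2, read after 30 minutes at room temperature.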
GLP-1R agonist: qHTS of GLP-1 Receptor Agonists; actives 0.007% (n = 380,000); HEK293 GLP-1R CRE-luciferase, luminescence, 4-6 h; cells express a hypersensitive GLP-1R form; Glucagon-like peptide 1 receptor (Homo sapiens), P43220; Potency, µM (doses to about 45.6 µM), inactives show at the top dose activation, hits mostly activators; also: potency is read from the fitted curve at half-maximal effect; % of control where 0% means no effect
PTHR1 ag: qHTS for PTHR1 Agonists: Primary Screen; HEK293 GP2 PTHR1 cells, GloSensor cAMP luminescence, 1 h; Potency, µM (series often up to 115 µM), without a hit: at the top dose activation, actives largely listed as activators; actives 0.075% (n = 410,000); AID 743266, 2014; also: potency is read from the fitted curve at half-maximal effect; nearly all actives have a fitted effect of over 55% in size
Target sequence (Q03431 whole entry, looked up): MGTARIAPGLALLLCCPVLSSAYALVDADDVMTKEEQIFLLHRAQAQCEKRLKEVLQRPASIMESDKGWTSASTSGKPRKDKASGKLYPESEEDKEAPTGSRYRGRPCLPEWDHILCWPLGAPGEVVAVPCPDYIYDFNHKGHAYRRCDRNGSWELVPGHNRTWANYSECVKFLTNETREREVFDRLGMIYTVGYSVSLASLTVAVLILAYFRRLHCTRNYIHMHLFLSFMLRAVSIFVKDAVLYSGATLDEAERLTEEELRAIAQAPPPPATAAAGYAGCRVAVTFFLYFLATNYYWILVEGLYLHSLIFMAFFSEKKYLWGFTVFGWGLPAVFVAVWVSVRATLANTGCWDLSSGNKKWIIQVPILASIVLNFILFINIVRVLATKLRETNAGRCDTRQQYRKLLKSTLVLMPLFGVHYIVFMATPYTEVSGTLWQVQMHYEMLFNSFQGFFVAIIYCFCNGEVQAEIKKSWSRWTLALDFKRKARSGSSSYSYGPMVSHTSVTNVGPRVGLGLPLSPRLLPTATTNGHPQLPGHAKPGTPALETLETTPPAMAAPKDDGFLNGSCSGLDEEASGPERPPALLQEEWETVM
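HEK-293-derived GP2 cells expressing PTHR1 and a GloSensor cAMP reporter, 3,000/well, plated overnight, given luciferin plus IBMX (each 0.5 mM as added) for 1 h at 37 °C, then compound for 1 h at 37 °C. Luminescence was read after 15 min at room temperature.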
GLP1R inv ag: qHTS of GLP-1 Receptor Inverse Agonists (Inhibition Mode). Glucagon-like peptide 1 receptor (Homo sapiens), P43220. actives 1.6% (n = 410,000). Potency, µM (doses to about 38.3 µM), inactives show top-dose activity change, negative = inhibition, hits mostly inhibitors. HEK293 GLP-1R CRE-luciferase, luminescence, 24 h; GLP-1R form is constitutively active. AID 624417, 2012; also: potency is read from the fitted curve at half-maximal effect; % is scaled to controls: 0 for no effect and ±100 for the full control effect; nearly all actives have a fitted effect of over 55% in size
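GLP-1R inverse agonism mode: basal reporter luminescence in engineered HEK293 cells measured after one day of compound exposure at 37 deg C, with a 12 min room-temperature detection step.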
* marks the source's active call; other numbers are inactive results; i = inactive; ? = inconclusive; · = no result shown; [ ] = another dose, or the depositor's remark. Unless noted, calls follow the shape of the dose curve; as a rule, active = well fitted curve in the direction sought with a large enough effect; inconclusive = small, poorly fitted or top-dose-only effect, or another doubt; inactive = no such curve, though single readings can be large; an effect the other way counts as inactive or inconclusive.

SMILES	GLP1R cytotox	TSHR antag	GLP-1R agonist	PTHR1 ag	GLP1R inv ag
CC(C)Oc1ccccc1C1CC(=O)Nc2cc3c(cc21)OCCO3 (centres undefined)	?	-13	?	-37%	-13%
CC1Cc2ccccc2N1C(=S)NC(=O)c1cccc(Br)c1 (centres undefined)	?	-5	5%	i	?
Cc1ccc(Cl)cc1N1CCN(C(=O)c2cccn2-c2nnc(N3CCCCC3)s2)CC1	9%	·	·	-11%	15%
O=[N+]([O-])c1ccc(-n2nnnc2-c2ccccc2)c([N+](=O)[O-])c1	10µM*	24	-29%	-34%	?
COc1cccc(C(=O)Nc2nc3ccccc3[nH]2)c1	?	5	-21%	-8%[57.5 µM]	7.9µM*
Cc1ccc(NC(=O)c2cnc(SCC(=O)N3CCCc4ccccc43)n(C)c2=O)cc1	9%	·	·	i	-8%
O=C(CNC(c1ccccc1)c1ccccc1)NCc1ccccc1Cl	3%	1	13%	-6%	10µM*
Cc1c(C)n(Cc2ccc(Cl)cc2)c2ccc(C(=O)NCCN3CCOCC3)cc12	-8%	0	7%	-15%	3.5µM*
O=C(Nc1cccc(C(=O)O)c1)Nc1ccccc1Cl	-2%	1	-4%	-31%	4.5µM*
CCN1C(=O)[C@H]2[C@@H](c3ccc(-c4cccc(Cl)c4)cc3)N[C@@](Cc3ccccc3)(C(=O)OC)[C@H]2C1=O	6%	-18	-2%	i	7.9µM*
O=C(CN1C(=O)COc2ccc(S(=O)(=O)NC3CCCC3)cc21)Nc1ccc(Cl)cc1F	-16%	·	·	-1%	?
CCOc1ccc(CNC(=O)C2CCN(c3nnc(-n4c(C)ccc4C)s3)CC2)cc1	-6%	·	·	i	-7%
CCOC(=O)c1cc(-c2ccccc2)nn1CC1CC(c2ccc(OC)cc2)=NO1 (centres undefined)	4%	13	6%	i	?
COc1ccc(Oc2nc3c(C)cccn3c(=O)c2/C=C(\C#N)c2nc3ccccc3[nH]2)cc1	-2%	·	·	-21%	4%
CC(C)(C)C(=O)CSc1nc2ccsc2c(=O)n1Cc1ccccc1F	-5%	·	·	i	13µM*
COCCCNC(=O)c1sc2nc3n(c(=O)c2c1C)CCC3	1%	·	·	-16%	6%
COc1cccc(-n2c(=O)c3cc(OC)c(OC)cc3n(CC(=O)Nc3ccccc3)c2=O)c1	6%	·	1%	6%	3%
Cc1c(C(=O)Oc2ccc(Cl)cc2)n(C)oc1=O	-14%	-13	6%	i	21%
Cc1cccc(C)c1-n1ncc(C(=O)N2CCN(c3ccccn3)CC2)c1C1CCN(C(=O)OC(C)(C)C)CC1	7%	·	·	i	-18%
O=C(Cn1cc(C(=O)C2CC2)c2ccccc21)NCc1ccc2c(c1)OCO2	-23%	7	0%	i	6.3µM*
Cc1ccc(OCCNC(=O)c2cccc(S(=O)(=O)NCc3ccccc3)c2)cc1	?	-1	4%	-38%	5µM*
COC(=O)c1cccc(C23CC4(C2)[C@H](CN(C)[C@@H]4c2ccccc2)C3c2ccc(C(F)(F)F)cc2)c1 (some centres undefined)	9%	35	-3%	i	-27%
CCc1ccc(C(=O)c2cn(CC(=O)Nc3ccc(F)cc3)c3cc4c(cc3c2=O)OCO4)cc1	4%	·	0%	-10%	8%
COc1ccc(Cl)cc1NC(=O)Cn1nc(C(F)(F)F)c2c1CCC2	3%	·	-8%	-2%	?
C[C@@H](c1ccccc1)N1C[C@H](COCc2ccccc2)Oc2cc(N3CC[C@H](O)C3)ccc2S1(=O)=O	-12%	·	-1%	-13%	10µM*
SMILES	GLP1R cytotox	TSHR antag	GLP-1R agonist	PTHR1 ag	GLP1R inv ag
Cc1cc(N2CCC(C)CC2)nc(-n2nc(C)cc2C)n1	0.79µM*	-5	11%	-9%	?
CC(C)(C)c1ccc(C(=O)NC2(C(F)(F)F)NC(=O)N(CCc3ccccc3)C2=O)cc1 (centres undefined)	-32%	·	-5%	-30%	13µM*
Cc1ccc(NC(=S)NCc2ccccn2)cc1	?	-15	-15%	16µM*	?
O=C(Nc1ccc2ccccc2c1)c1onc2c1CCCC2	-5%	-14	-1%	-37%[57.5 µM]	8.9µM*
CCOC(=O)C1=C(c2ccccc2)N=c2s/c(=C\c3cccc(O)c3)c(=O)n2C1c1cccs1 (centres undefined)	-10%	-31	-1%	i	11µM*
CC(C)CC(=O)NC(c1ccccc1Cl)c1c(O)ccc2ccccc12 (centres undefined)	-33%	0	-5%	i	8.9µM*
O=C(c1ccco1)N1CCN(S(=O)(=O)c2ccc(C3CCCCC3)cc2)CC1	-3%	-24	-1%	-21%	19%
CC(C)c1ccc(NC(=O)CSc2ncnc3c2sc2ccccc23)cc1	1%	·	·	i	12%
OC[C@@H]1CN(Cc2ccc(F)cc2)C[C@H](n2cnc3c(Nc4ccccc4)ncnc32)O1	1%	·	0%	-9%	-15%
COC(=O)C1(C)CCCC2(C)C3CCC(C(C)C)C(CO)C3C(CO)CC12 (centres undefined)	?	·	0%	-45%	10µM*
COc1cc(NC(=O)C(C)C)ccc1NC(=O)c1ccco1	2%	-93*	1%	-11%[57.5 µM]	5%
Cc1ccc2cccc(Oc3ncnc4scc(-c5ccc(Cl)cc5)c34)c2n1	-2%	-39	-2%	-46%	0%
O=C(c1ccc(CN2CCc3ccccc3C2)cc1)N1CCN(c2ccc(F)cc2)CC1	-28%	·	0%	-23%	2µM*
CC1CCCC(NC(=O)c2cccc(S(=O)(=O)NCc3ccccc3)c2)C1C (centres undefined)	-22%	3	6%	-39%	11µM*
CCOC(=O)c1c(NC(=O)CNCCO)sc(C)c1C	14%	-9	?	i	0%
Cc1ccccc1OCCOCCN1CCCCCC1	6%	6	-1%	-23%	?
COC(=O)c1ccc(C(=O)OC)c(NC(=O)CCC(=O)O)c1	0%	-4	-4%	i	4%
O=C(c1ccccc1)N1N=C(c2ccccc2)CC1c1ccccc1O (centres undefined)	-29%	5	7%	-4%	11µM*
CCN(CC)CCNC(=O)c1ccc(NC(=O)c2ccc(Cl)c(S(=O)(=O)N3CCCCCC3)c2)cc1	?	9	?	-7%	4µM*
